Measured values published in PubChem BioAssay.
A number with no mark means an inactive call.

test: budding yeast growth changes without added modifier – OD600, strain BY4716, 24 h, basal condition, primary screen (AID 1173); details: S. cerevisiae BY4716 growth, OD600, 24 h; higher = more signal, called active from +8 up or from −8 down

Row | SMILES | z-score
1 | COCCOC(=O)N1C(=O)[C@@]2(c3ccccc31)[C@H](c1ccc(OCCO)cc1)N1[C@H](c3ccccc3)[C@H](c3ccccc3)OC(=O)[C@H]1[C@@H]2C(=O)Nc1nc2ccccc2s1 | 1.29
2 | [N-]=[N+]=Nc1ccccc1C[C@@]1(C(=O)O)N=C(c2ccc(OCCCO)cc2)O[C@@H]1c1ccccc1 | -2.01
3 | CCCNC(=O)[C@@]1(c2ccc([N+](=O)[O-])cc2)CC(=O)N(C2CCCCC2)[C@@H]1c1ccc(CO)cc1I | 0.641
4 | COc1ccc([Si](C)(C)[C@H]2[C@H](CCn3cc([C@H](O)c4ccccc4)nn3)O[C@@]3(C(=O)N(Cc4ccc(N5CCOC5=O)cc4)c4ccccc43)[C@@H]2C)cc1 | 0.574
5 | COCCCNC(=O)[C@@]1(Sc2ccc(C)cc2)CC(=O)N(Cc2cc(C(F)(F)F)cc(C(F)(F)F)c2)[C@@H]1c1ccc(CO)cc1 | -0.138
6 | C=CCC(OC(C)=O)[C@@H]1[C@@H](N(Cc2cc3ccccc3o2)C(=O)Cc2ccc(F)cc2)c2cc(OCCCO)ccc2N1C(=O)c1ccc2ccccc2n1 (stereo partly drawn) | -0.44
7 | CCCCC(=C=CC[C@@H](O)c1ccc(OCCO)cc1)C[C@@H](O)COCc1ccccc1 | -5.91
8 | O=C1O[C@@H](c2ccccc2)[C@@H](c2ccccc2)N2[C@@H](c3ccc(O)cc3)[C@]3(C(=O)Nc4ccc(C#CCCO)cc43)[C@@H](C(=O)NC[C@H](O)c3ccccc3)[C@H]12 | -0.169
9 | [N-]=[N+]=Nc1ccccc1[C@@H]1OC(c2ccc(OCCCO)cc2)=N[C@]1(CCS(=O)(=O)c1ccccc1)C(=O)NCCN1CCOCC1 | -1.32
10 | COCCCNC(=O)[C@@H]1c2ccccc2C(=O)N(Cc2ccccc2C(F)(F)F)[C@H]1c1ccc(CO)cc1 | -0.756
11 | NC(=O)N1C(=O)C2C(C1=O)C1C=C(CCCO)C2C(c2cccs2)N1Cc1cc2c(cc1Br)OCO2 (stereo not drawn) | -2.37
12 | CCOC(=O)C[C@H]1[C@H](OC(=O)c2ccccc2-c2ccccc2)[C@@H](NC(=O)CC(C)C)c2cc(OCCCO)ccc2N1C(=O)c1ccc2ccccc2n1 | 0.706
13 | CN1C(=O)C2C=CC(C(O)C3CCCCC3)N(N3CCCCC3)C2C1=O (stereo not drawn) | 0.369
14 | CO[C@H]1O[C@H](CO)[C@@H](OC(=O)Nc2ccc(C(F)(F)F)cc2)[C@H](OC(=O)Nc2ccc3c(c2)OCO3)[C@H]1OC(=O)Nc1ccc2c(c1)OCO2 | 0.634
15 | NCCCCCCNC(=O)[C@@H]1C[C@@H]2C(=O)N3CCC[C@H]3C(=O)N2[C@@H]1c1ccc(O)cc1 | -0.547
16 | COC(=O)C(CC#Cc1ccc2c(c1)[C@]1(C(=O)N2)[C@H](C(=O)O)[C@H]2C(=O)O[C@H](c3ccccc3)[C@H](c3ccccc3)N2[C@@H]1c1ccccc1OCCO)C(=O)OC | -0.307
17 | CCOC(=O)[C@H]1C/C=C/C[C@H](C(=O)OCC)C(=O)O[C@H]2[C@@H](OC)O[C@H](CO)[C@@H](OC(=O)CCc3ccccc3)[C@@H]2OC1=O | -1.08
18 | C[C@]12C(=O)N(CCCCCCO)[C@@H]3C(=O)N(c4ccc(Cl)cc4)CC=CC31O[C@@H]1/C=C\CCCOC(=O)C12 (stereo partly drawn) | -1.3

test: viability profiling in MM1S myeloma cells – cell-based, resazurin fluorescence, basal, 24 h, PK04 Diversity Set, profiling panel (AID 1174); details: higher = more signal, called active from +8 up or from −8 down;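 further: MM1S multiple myeloma cell line; test concentration not given here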

Row | SMILES | z-score
19 | O=C1c2ccccc2[C@](Cc2ccccc2I)(C(=O)NCc2ccccc2)[C@H](c2ccc(CO)cc2)N1C1CCCCC1 | 0.485
20 | COc1ccc(C(O)C2C=CC3C(=O)N(C)C(=O)C3N2N2CCCCC2)cc1 (stereo not drawn) | -0.8
21 | C=C1C2CC3C(=C4C(CO[C@@H]4[C@H]4CCCN4S(=O)(=O)c4ccccc4[N+](=O)[O-])C4C(=O)N(C)C(=O)C34)CC2C(=O)N1C (stereo partly drawn) | -0.316
22 | COCCOC(=O)N1C(=O)[C@@]2(c3cc(C#CC4=CCCCC4)ccc31)[C@H](c1ccc(O)cc1)N1[C@H](c3ccccc3)[C@H](c3ccccc3)OC(=O)[C@H]1[C@@H]2C(=O)Nc1nc2ccccc2s1 | 0.0007
23 | C[C@H]1C2=C3C(CC[C@H]4C(OCc5ccc(F)cc5C(F)(F)F)OC[C@](C)([C@@H]34)N(C(=O)OC(C)(C)C)C2)C(CO)C1CO (stereo partly drawn) | -2.08
24 | COCCOC(=O)N1C(=O)[C@@]2(c3cc(C#CC4(O)CCCCCC4)ccc31)[C@H](C(=O)N1CCCCCCC1)[C@H]1C(=O)O[C@H](c3ccccc3)[C@H](c3ccccc3)N1[C@@H]2c1ccc(OCCO)cc1 | 0.67
25 | COCCOC(=O)N1C(=O)[C@@]2(c3cc(C#CC4(O)CCCCCC4)ccc31)[C@H](C(N)=O)[C@H]1C(=O)O[C@H](c3ccccc3)[C@H](c3ccccc3)N1[C@@H]2c1ccccc1OCCO | -7.01
26 | CC(=O)N1Cc2ccccc2C[C@]2(N=C(c3ccc(OCCCO)cc3)O[C@@H]2c2ccccc2)C1=O | -2.6
27 | O=C1OCC=C[C@H]2OC34C=CCN(c5ccc(Cl)cc5)C(=O)[C@H]3N(CCCCCO)C(=O)[C@@H]4[C@@H]12 (stereo partly drawn) | -0.338
28 | C=C(C(=O)CC[C@H](OC(=O)c1cccnc1)c1cccc(OCCO)c1)C(C)C | -1.16
29 | CC(C)C(O)C1C=CC2C(=O)N(C)C(=O)C2N1N(c1ccccc1)c1ccccc1 (stereo not drawn) | -1.62
30 | O=C1O[C@@H](c2ccccc2)[C@@H](c2ccccc2)N2[C@@H](c3ccc(O)cc3)[C@]3(C(=O)Nc4ccccc43)[C@@H](C(=O)Nc3nc4ccccc4s3)[C@H]12 | -3.11
31 | COC(=O)[C@@]1(Cc2ccc(OC)cc2)[C@H]2c3cc(C(=O)N(C)C)n(Cc4ccccc4)c3C[C@H]2CN1C(=O)c1ccccc1 | -1.15
32 | CC1CC/C=C\[C@H]2OC34C=CCN(CCN5CCOCC5)C(=O)[C@H]3N(CCO)C(=O)[C@@H]4C2C(=O)O1 (stereo partly drawn) | 0.322
33 | COC(=O)[C@]1(CCS(=O)(=O)c2ccccc2)N=C(c2ccc(OCCCO)cc2)O[C@@H]1c1ccccc1CN=[N+]=[N-] | -4.25
34 | CC(C)(C)OC(=O)CC[C@]1(C(=O)O)N=C(c2ccc(OCCCO)cc2)O[C@H]1c1ccccc1 | 0.904
35 | O=C1c2ccccc2[C@@]2(Cc3ccccc3N(C3CC3)C2=O)[C@H](c2ccc(CO)cc2)N1C1CCCCC1 | -0.36
36 | COCCOC(=O)N1C(=O)[C@@]2(c3ccccc31)[C@H](c1ccc(OCCO)cc1)N1[C@H](c3ccccc3)[C@H](c3ccccc3)OC(=O)[C@H]1[C@@H]2C(=O)Nc1nc2ccccc2s1 | -0.657

Row | SMILES | z-score
37 | [N-]=[N+]=Nc1ccccc1C[C@@]1(C(=O)O)N=C(c2ccc(OCCCO)cc2)O[C@@H]1c1ccccc1 | -0.161
38 | CCCNC(=O)[C@@]1(c2ccc([N+](=O)[O-])cc2)CC(=O)N(C2CCCCC2)[C@@H]1c1ccc(CO)cc1I | -0.606
39 | COc1ccc([Si](C)(C)[C@H]2[C@H](CCn3cc([C@H](O)c4ccccc4)nn3)O[C@@]3(C(=O)N(Cc4ccc(N5CCOC5=O)cc4)c4ccccc43)[C@@H]2C)cc1 | -0.412
40 | COCCCNC(=O)[C@@]1(Sc2ccc(C)cc2)CC(=O)N(Cc2cc(C(F)(F)F)cc(C(F)(F)F)c2)[C@@H]1c1ccc(CO)cc1 | -0.538
41 | C=CCC(OC(C)=O)[C@@H]1[C@@H](N(Cc2cc3ccccc3o2)C(=O)Cc2ccc(F)cc2)c2cc(OCCCO)ccc2N1C(=O)c1ccc2ccccc2n1 (stereo partly drawn) | 0.74
42 | CCCCC(=C=CC[C@@H](O)c1ccc(OCCO)cc1)C[C@@H](O)COCc1ccccc1 | -0.301
43 | O=C1O[C@@H](c2ccccc2)[C@@H](c2ccccc2)N2[C@@H](c3ccc(O)cc3)[C@]3(C(=O)Nc4ccc(C#CCCO)cc43)[C@@H](C(=O)NC[C@H](O)c3ccccc3)[C@H]12 | 0.214
44 | [N-]=[N+]=Nc1ccccc1[C@@H]1OC(c2ccc(OCCCO)cc2)=N[C@]1(CCS(=O)(=O)c1ccccc1)C(=O)NCCN1CCOCC1 | -0.195
45 | COCCCNC(=O)[C@@H]1c2ccccc2C(=O)N(Cc2ccccc2C(F)(F)F)[C@H]1c1ccc(CO)cc1 | 1.51
46 | NC(=O)N1C(=O)C2C(C1=O)C1C=C(CCCO)C2C(c2cccs2)N1Cc1cc2c(cc1Br)OCO2 (stereo not drawn) | 0.271
47 | CCOC(=O)C[C@H]1[C@H](OC(=O)c2ccccc2-c2ccccc2)[C@@H](NC(=O)CC(C)C)c2cc(OCCCO)ccc2N1C(=O)c1ccc2ccccc2n1 | 0.0612
48 | CN1C(=O)C2C=CC(C(O)C3CCCCC3)N(N3CCCCC3)C2C1=O (stereo not drawn) | -0.752
49 | CO[C@H]1O[C@H](CO)[C@@H](OC(=O)Nc2ccc(C(F)(F)F)cc2)[C@H](OC(=O)Nc2ccc3c(c2)OCO3)[C@H]1OC(=O)Nc1ccc2c(c1)OCO2 | -3.06
50 | NCCCCCCNC(=O)[C@@H]1C[C@@H]2C(=O)N3CCC[C@H]3C(=O)N2[C@@H]1c1ccc(O)cc1 | -0.233
51 | COC(=O)C(CC#Cc1ccc2c(c1)[C@]1(C(=O)N2)[C@H](C(=O)O)[C@H]2C(=O)O[C@H](c3ccccc3)[C@H](c3ccccc3)N2[C@@H]1c1ccccc1OCCO)C(=O)OC | 0.0819
52 | CCOC(=O)[C@H]1C/C=C/C[C@H](C(=O)OCC)C(=O)O[C@H]2[C@@H](OC)O[C@H](CO)[C@@H](OC(=O)CCc3ccccc3)[C@@H]2OC1=O | 0.204
53 | C[C@]12C(=O)N(CCCCCCO)[C@@H]3C(=O)N(c4ccc(Cl)cc4)CC=CC31O[C@@H]1/C=C\CCCOC(=O)C12 (stereo partly drawn) | 0.423
